Data published in PubChem BioAssay (NCATS).
Inconclusive results are not listed. Active and inactive are the calls of the source. Unless noted, the call rests on the fitted dose curve; in most records, active means well fitted curve in either direction with a large enough effect (not every such curve was filed as active); inconclusive means small, poorly fitted or top-dose-only effect, or another doubt; inactive means flat fitted curve, though single readings scatter.

Columns and labels:
[1] = biological target: Lysosomal acid glucosylceramidase (Homo sapiens) (UniProt P04062); test: Glucocerebrosidase-p2 (AID 348; in the data active means potency below about 10 µM; further: potency means the concentration at half of the fitted maximal effect); settings: purified GBA, blue fluorogenic substrate, 40 min
Sequence of Lysosomal acid glucosylceramidase (Homo sapiens) (P04062 whole entry, looked up): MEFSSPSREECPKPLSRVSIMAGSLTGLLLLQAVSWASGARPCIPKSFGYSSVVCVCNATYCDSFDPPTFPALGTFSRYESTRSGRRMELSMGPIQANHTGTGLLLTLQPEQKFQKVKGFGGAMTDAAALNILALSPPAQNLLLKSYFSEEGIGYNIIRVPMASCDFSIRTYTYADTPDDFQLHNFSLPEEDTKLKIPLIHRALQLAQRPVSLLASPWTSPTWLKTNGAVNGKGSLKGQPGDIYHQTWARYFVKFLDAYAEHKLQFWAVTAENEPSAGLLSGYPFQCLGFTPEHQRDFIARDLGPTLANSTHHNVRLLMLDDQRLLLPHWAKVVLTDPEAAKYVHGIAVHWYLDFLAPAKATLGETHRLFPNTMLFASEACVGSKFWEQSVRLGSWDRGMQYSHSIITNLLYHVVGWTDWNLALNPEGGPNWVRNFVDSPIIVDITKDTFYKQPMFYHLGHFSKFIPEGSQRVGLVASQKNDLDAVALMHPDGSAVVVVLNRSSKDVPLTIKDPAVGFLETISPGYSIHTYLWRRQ
Outline: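 Normal human glucocerebrosidase (0.2 nM) with blue fluorogenic substrate (80 uM final) in citrate/phosphate pH 5.9 with 10mM sodium taurocholate, 0.01% tween-20; 40 min RT, NaOH/glycine stop; fluorescence Ex 365/Em 440; AC50 from a titration from 0.6 nM upwards.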

[2] = AP1 Signaling Pathway (AID 357); settings: ME-180 AP-1-bla reporter, EGF-induced, beta-lactamase ratio, 5 h; at 7.69 µM (top of the series) unless noted;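 further: ME-180 reporter cells stimulated with EGF at its EC50 level; on the % scale 0 is the no-effect control and ±100 the full control effect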
Outline: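 Read-out was the 460nm/530nm emission ratio (excitation 405nm) after CCF4 loading for 2.5 hours at room temperature. Cells carried an AP-1-driven beta-lactamase reporter, were stimulated with EC50 EGF plus compound for 5 hours, and AC50 values came from titrations.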

[3] = biological target: Cytochrome P450 1A2 (Homo sapiens) (UniProt P05177); test: p450-cyp1a2 (AID 410; calls by dose curve; further: potency means the concentration at half of the fitted maximal effect;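 on activity change, negative = inhibition: -100% = full effect of reference inhibitor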); settings: recombinant CYP1A2, luciferin-ME demethylation, luminescence; series mostly up to 57 µM
Sequence of Cytochrome P450 1A2 (Homo sapiens) (P05177 whole entry, looked up): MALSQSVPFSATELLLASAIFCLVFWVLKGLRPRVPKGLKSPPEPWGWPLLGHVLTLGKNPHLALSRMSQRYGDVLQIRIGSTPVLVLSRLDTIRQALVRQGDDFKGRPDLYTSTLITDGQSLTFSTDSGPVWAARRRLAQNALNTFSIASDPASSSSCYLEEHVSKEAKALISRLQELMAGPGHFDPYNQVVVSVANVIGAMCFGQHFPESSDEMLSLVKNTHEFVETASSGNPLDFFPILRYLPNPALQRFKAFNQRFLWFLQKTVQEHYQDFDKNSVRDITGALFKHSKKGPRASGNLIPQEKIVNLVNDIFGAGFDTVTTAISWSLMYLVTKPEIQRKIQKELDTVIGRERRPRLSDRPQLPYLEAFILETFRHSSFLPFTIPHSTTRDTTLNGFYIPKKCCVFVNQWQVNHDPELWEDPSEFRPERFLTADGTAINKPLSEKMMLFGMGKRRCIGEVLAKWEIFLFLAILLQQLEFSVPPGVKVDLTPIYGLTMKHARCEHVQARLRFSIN
Outline: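 Read-out is luminescence from luciferin produced by CYP1A2 demethylation of Luciferin-ME (100uM, at Km). Detection reagent stopped the 60 min NADPH-dependent reaction; signals were normalized to 57 uM furafylline.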

[4] = NFAT Signaling Pathway (AID 444); settings: Jurkat NFAT-bla M1, carbachol, beta-lactamase ratio, 5 h; at 7.69 µM (top of the series) unless noted;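 further: carbachol stimulus at about its EC50 of 1 µM final; on the % scale 0 is the no-effect control and ±100 the full control effect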
Outline: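 Read-out: CCF4 FRET ratio (460 nm/530 nm) after 1 h RT dye loading, used for %activity and AC50 from titration series. Cells: Jurkat NFAT-β-lactamase/M1 line, treated with compound plus 1 uM carbachol for 5 h, 37 °C.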

[5] = Stat Signaling Pathway (AID 446); settings: ME-180 (cervical carcinoma) SIE beta-lactamase reporter, IL-6 stimulated, 5 h; at 7.69 µM (top of the series) unless noted;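 further: ME-180 cervical cancer cells given 40 pM IL-6 alongside compound; SIE-controlled beta-lactamase reporter measured as 460/530 nm FRET emission ratio; on the % scale 0 is the no-effect control and ±100 the full control effect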
Outline: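 Compound effects on IL-6-induced STAT reporter activity were measured in ME-180 cells. After overnight culture, cells were co-treated with 40 pM IL-6 for 5 hrs before beta-lactamase substrate loading at room temperature.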

[6] = biological target: Glucocorticoid receptor (Homo sapiens) (UniProt P04150); test: GR-GFP Redistribution (AID 450;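 active means compounds whose dose series gives a full or clear partial fitted curve of increased nuclear translocation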; further: potency means the concentration at half of the fitted maximal effect); settings: U2OS GR-GFP nuclear translocation, laser cytometry, 2 h
Sequence of Glucocorticoid receptor (Homo sapiens) (P04150 whole entry, looked up, the tested form may be a part): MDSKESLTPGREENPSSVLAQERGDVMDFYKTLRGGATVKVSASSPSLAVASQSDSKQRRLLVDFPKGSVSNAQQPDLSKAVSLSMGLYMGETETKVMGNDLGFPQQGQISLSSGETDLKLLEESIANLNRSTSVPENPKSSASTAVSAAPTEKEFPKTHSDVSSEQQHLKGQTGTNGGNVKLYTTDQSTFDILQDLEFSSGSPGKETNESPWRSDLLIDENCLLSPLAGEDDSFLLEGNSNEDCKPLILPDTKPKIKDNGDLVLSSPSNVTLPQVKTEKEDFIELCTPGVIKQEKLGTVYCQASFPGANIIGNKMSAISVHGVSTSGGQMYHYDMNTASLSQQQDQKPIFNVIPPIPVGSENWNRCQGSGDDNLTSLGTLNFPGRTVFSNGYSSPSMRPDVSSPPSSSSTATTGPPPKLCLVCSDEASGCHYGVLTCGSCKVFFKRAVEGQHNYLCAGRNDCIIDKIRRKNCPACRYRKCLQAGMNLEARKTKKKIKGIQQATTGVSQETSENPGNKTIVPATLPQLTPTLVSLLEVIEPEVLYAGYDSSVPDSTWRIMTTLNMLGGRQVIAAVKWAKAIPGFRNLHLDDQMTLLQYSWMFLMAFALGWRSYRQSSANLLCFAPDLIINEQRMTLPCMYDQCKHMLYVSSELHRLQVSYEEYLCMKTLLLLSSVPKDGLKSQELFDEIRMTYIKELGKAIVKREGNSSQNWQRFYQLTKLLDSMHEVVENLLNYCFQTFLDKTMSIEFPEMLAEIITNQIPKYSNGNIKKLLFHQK

[7] = biological target: Glucocorticoid receptor (Homo sapiens) (UniProt P04150); test: GR-EFC Redistribution (AID 451; calls by dose curve; further: potency means the concentration at half of the fitted maximal effect); settings: CHO-K1 GR-EFC translocation, beta-gal luminescence, 2 h
Outline: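 Translocation of GR-ED fusion to nuclear EA restores b-gal, read by luminescence after 1 h room-temperature detection. Engineered CHO-K1 biosensor cells, 1,000/well, exposed 2 h at 37 C to titrations up to 46 uM final.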

[8] = biological target: Mitogen-activated protein kinase 10 (Mus musculus) (UniProt Q61831); test: JNK3 AlphaScreen Assay (AID 530); settings: JNK3 lysate, c-Jun phosphorylation; series mostly up to 57.1 µM;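 further: kinase came from lysate of stimulated human HepG2 cells; signal reports phosphorylation of biotinylated GST-cJun 1-79 at Ser73 with 10 µM ATP; on the % scale 0 is the no-effect control and ±100 the full control effect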
Outline: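 Kinase buffer: 20 mM Tris-HCl pH 7.6, 10 mM MgCl2, 1 mM DTT, 0.1 mM Na3VO4, 0.01% Tween-20; ATP 10 uM. Substrate biotin-GST-cJun(1-79), enzyme from activated HepG2 lysates. Detection by Ser73 phospho-antibody AlphaScreen.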

[9] = biological target: 3',5'-cyclic-AMP phosphodiesterase 4B (Homo sapiens) (UniProt Q07343); test: qHTS Assay for Inhibitors of PDE-IV (AID 607; active means well fitted activation curve with a large enough effect in the main read-out, with a control signal flat, not every such curve was filed as active; further: % of control where 0% means no effect); settings: HEK293 ACTOne CNG channel cells, membrane potential fluorescence; series mostly up to 22.9 µM
Sequence of 3',5'-cyclic-AMP phosphodiesterase 4B (Homo sapiens) (Q07343 whole entry, looked up): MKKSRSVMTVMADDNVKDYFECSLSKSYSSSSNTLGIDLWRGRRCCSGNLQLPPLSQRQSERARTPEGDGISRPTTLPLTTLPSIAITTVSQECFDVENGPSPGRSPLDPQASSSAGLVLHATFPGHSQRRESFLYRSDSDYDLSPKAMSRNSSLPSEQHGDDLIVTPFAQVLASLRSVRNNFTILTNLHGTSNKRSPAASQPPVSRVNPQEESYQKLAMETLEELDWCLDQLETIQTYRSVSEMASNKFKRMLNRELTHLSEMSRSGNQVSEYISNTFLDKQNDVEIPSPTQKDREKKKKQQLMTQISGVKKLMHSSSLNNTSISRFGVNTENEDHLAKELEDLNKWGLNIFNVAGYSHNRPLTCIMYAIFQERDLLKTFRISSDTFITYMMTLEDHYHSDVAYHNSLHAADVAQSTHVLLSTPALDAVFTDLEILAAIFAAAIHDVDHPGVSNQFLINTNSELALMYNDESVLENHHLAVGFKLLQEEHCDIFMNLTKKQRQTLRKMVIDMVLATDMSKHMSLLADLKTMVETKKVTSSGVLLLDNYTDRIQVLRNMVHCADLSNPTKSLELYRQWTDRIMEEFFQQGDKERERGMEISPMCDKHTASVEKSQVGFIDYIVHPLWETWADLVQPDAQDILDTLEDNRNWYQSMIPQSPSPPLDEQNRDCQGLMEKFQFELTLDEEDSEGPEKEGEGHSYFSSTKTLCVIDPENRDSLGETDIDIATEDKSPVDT
Outline: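 ACTOne HEK293 cells carry a modified cAMP-gated CNG channel and express endogenous PDE4; plated 1000 cells/well, compounds up to 22.9 uM final. Membrane-potential dye fluorescence (ex 535/em 590) was read; parental cells received 10 uM forskolin + 100 uM RO 20-1724.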

[10] = biological target: Cytochrome P450 3A4 (Homo sapiens) (UniProt P08684); test: qHTS Assay for Activators of Cytochrome P450 3A4 (AID 885; active means well fitted curve in the direction sought with a large enough effect; an effect the other way counts as inactive or inconclusive; further: nearly all actives have a fitted effect of over 65% in size); settings: recombinant CYP3A4, Luciferin-PPXE luminescence, 60 min; series mostly up to 57.1 µM
Sequence of Cytochrome P450 3A4 (Homo sapiens) (P08684 whole entry, looked up): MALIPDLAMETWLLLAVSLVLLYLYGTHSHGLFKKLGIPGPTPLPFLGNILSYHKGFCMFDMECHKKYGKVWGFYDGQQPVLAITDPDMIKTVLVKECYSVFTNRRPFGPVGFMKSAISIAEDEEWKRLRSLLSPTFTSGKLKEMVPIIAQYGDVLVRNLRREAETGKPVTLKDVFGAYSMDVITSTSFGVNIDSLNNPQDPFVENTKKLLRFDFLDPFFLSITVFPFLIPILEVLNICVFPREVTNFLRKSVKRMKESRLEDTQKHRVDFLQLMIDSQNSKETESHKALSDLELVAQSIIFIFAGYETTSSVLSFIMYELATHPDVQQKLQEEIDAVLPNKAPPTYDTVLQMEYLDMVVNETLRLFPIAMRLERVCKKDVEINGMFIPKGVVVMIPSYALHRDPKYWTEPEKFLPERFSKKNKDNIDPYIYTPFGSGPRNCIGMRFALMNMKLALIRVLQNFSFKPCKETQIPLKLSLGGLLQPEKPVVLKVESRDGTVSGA
Outline: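 CYP3A4 activity: Luciferin-PPXE O-dealkylation, 25uM substrate, 200mM KPO4, RT throughout. Read-out is luciferase luminescence; higher values reflect activation.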

[11] = Confirmation and Secondary Assay for Modulators of Hemoglobin Beta Chain Splicing at IVS2 654 locus (AID 910; active means well fitted curve in the direction sought with a large enough effect; an effect the other way counts as inactive or inconclusive;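 further: HeLa cells stably carrying EGFP split by mutant beta-globin IVS2-654 intron; per-well total GFP intensity by laser scanning cytometry after 2-day treatment; % of control where 0% means no effect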); settings: HeLa EGFP-654 splicing reporter, GFP fluorescence, 48 h; series mostly up to 38.3 µM
Outline: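 Readout: per-well total peak green fluorescence (488 nm ex, 500–520 nm em) from objects 5–250 µm, reflecting correct splicing of an EGFP-654 reporter. Compounds were applied for 2 days at 37 °C to overnight-plated HeLa EGFP-654 cells; controls were DMSO and 500 nM IVS2-654 PNA.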

[12] = Confirmation and Secondary Assay for Modulators of Hemoglobin Beta Chain Splicing at IVS2 705 locus (AID 930; active means well fitted curve in the direction sought with a large enough effect; an effect the other way counts as inactive or inconclusive;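 further: HeLa cells stably expressing the EGFP-705 splicing reporter; GFP fluorescence per well restored by corrected splicing of the IVS2-705 intron in EGFP; % of control where 0% means no effect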); settings: HeLa EGFP-705 splicing reporter, GFP fluorescence, 48 h; series mostly up to 38.3 µM
Outline: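 Stable HeLa line with EGFP disrupted by mutant beta-globin intron 2 (705). Overnight attachment, then 2 days of compound at 37C, 5% CO2. Signal: peak GFP intensity summed over objects 5-250 µm.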

[13] = qHTS Assay for Lipid Storage Modulators (AID 1519; calls by dose curve); settings: Drosophila S3 cells, BODIPY lipid droplet/cell ratio, laser cytometry, cells loaded with oleic acid; for activity change, negative = inhibition: at 57.5 µM (top of the series)
Outline: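 Cells seeded at 5,000 per well were treated with compounds over a concentration series and loaded with oleic acid (400 uM, as added). Lipid droplet fluorescence (488 nm excitation, 500-530 nm channel) was read by laser-scanning cytometry and normalized to 20 uM Triacsin C.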

[14] = Primary qHTS for small molecule stabilizers of the endoplasmic reticulum resident proteome: Secreted ER Calcium Modulated Protein (SERCaMP) assay (AID 1508630; active means well fitted curve in the direction sought with a large enough effect; an effect the other way counts as inactive or inconclusive; further: on the % scale 0 is the no-effect control and ±100 the full control effect); settings: SH-SY5Y GLuc-SERCaMP (Gaussia luciferase released on ER calcium loss) secretion, thapsigargin, luminescence; series mostly up to 38.4 µM
Outline: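 The SH-SY5Y reporter protocol was run at 3 concentrations up to 38.3 uM (primary) or 11 concentrations (follow-up): 16 h compound, 100 nM thapsigargin for 4 h, then extracellular luciferase luminescence.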

[15] = measured here: cell count channel max response
[16] = measured here: lipid channel max response

In the case of `Cc1cnc(CNc2ncncc2-c2ccccc2C(F)(F)F)cn1`, the Potency [1] is reported as > 11.4 µM (inactive), the activity change, negative = inhibition [2] is reported as -6.17% (inactive) and the Potency [3] is reported as “inactive”. For the same compound, the activity change, negative = inhibition [4] was 2.1% (inactive), the activity, negative = inhibition [5] was -1.72% (inactive) and the Potency [6] was > 46 µM (inactive). The Potency [7] was > 46 µM (inactive), the outcome [8] was “inactive” and the Potency [9] was “inactive”. For the same compound, the Potency [10] was “inactive”, the outcome [11] was “inactive” and the outcome [12] was “inactive”. For the same compound, the activity change, negative = inhibition [13] was 7.68% (inactive), the max response [13, 15] was 18.6% and the max response [13, 16] was 28.1%. The Potency [14] was “inactive”.
With `COc1ccc(Oc2ncc3nc(-c4ccc(OC)cc4)c(=O)n(Cc4cccs4)c3n2)cc1` the Potency [1] was > 11.4 µM (inactive), the activity change, negative = inhibition [2] was -28.2% (inactive) and the Potency [3] was 15.8 µM (active). The activity change, negative = inhibition [4] was 2.5% (inactive), the activity, negative = inhibition [5] was 8.59% (inactive) and the Potency [6] was > 9.22 µM (inactive). For the same compound, the Potency [7] was > 46 µM (inactive), the outcome [8] was “inactive” and the Potency [9] was “inactive”. For the same compound, the activity change, negative = inhibition [13] was 6.95% (inactive), the max response [13, 15] was 13.2% and the max response [13, 16] was 21.9%. For the same compound, the Potency [14] was “inactive”.
In the case of `CN(C)c1ccc(-c2ccc3ncnc(N4CCNCC4)c3c2)cc1`, the Potency [1] is reported as > 11.4 µM (inactive), the activity change, negative = inhibition [2] is reported as 5.26% (inactive) and the Potency [3] is reported as 2.51 µM (active). For the same compound, the activity change, negative = inhibition [4] was -13.1% (inactive), the activity, negative = inhibition [5] was 5.8% (inactive) and the Potency [6] was > 46 µM (inactive). For the same compound, the Potency [7] was > 46 µM (inactive), the outcome [8] was “inactive” and the Potency [9] was “inactive”. The Potency [10] was “inactive”, the outcome [11] was “inactive” and the outcome [12] was “inactive”. For the same compound, the activity change, negative = inhibition [13] was 7.34% (inactive), the max response [13, 15] was -3.08% and the max response [13, 16] was 4.85%. The Potency [14] was “inactive”.
